This note sets out measurements from PMC11006913.

Common to all, as to assay: PBM; 200 nM protein, PBS
Common to all, as to conditions: dsDNA, one strand shown

One test addresses PITX2 (Homo sapiens, UniProt Q99697 72-157).
Test [1] concerns the target T1, SIX6 (Homo sapiens, UniProt O95475 114-200, T165P).
T1 sequence: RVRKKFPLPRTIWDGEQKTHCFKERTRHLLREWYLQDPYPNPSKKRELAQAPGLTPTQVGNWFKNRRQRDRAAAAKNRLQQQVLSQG

Test [2] deals with T2, SIX6 (Homo sapiens, UniProt O95475 114-200, T165I).
T2 sequence: T1 sequence with P52I

The target in test [3] is T3, NKX2-4 (Homo sapiens, UniProt Q9H2Z4 175-261, P217L).
T3 sequence: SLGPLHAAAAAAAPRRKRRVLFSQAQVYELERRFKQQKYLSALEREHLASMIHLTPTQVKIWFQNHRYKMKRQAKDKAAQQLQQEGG

For test [4], the target named is T4, NKX2-4 (Homo sapiens, UniProt Q9H2Z4 175-261, T231S).
T4 sequence: T3 sequence with L43P, T57S

Test [5] addresses T5, NKX2-4 (Homo sapiens, UniProt Q9H2Z4 175-261).
T5 sequence: T3 sequence with L43P

Test [6] concerns the target T6, NKX2-4 (Homo sapiens, UniProt Q9H2Z4 175-261, R246Q).
T6 sequence: T3 sequence with L43P, R72Q

Another test deals with T7, NKX2-6 (Homo sapiens, UniProt A6NCS4 118-204).
T7 sequence: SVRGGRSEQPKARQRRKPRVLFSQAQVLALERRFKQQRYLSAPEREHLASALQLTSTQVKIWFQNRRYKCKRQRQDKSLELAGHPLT

The target in test [7] is CRX (Homo sapiens, UniProt O43186 26-111).
CRX (Homo sapiens, UniProt O43186 26-111), sequence (O43186 26-111): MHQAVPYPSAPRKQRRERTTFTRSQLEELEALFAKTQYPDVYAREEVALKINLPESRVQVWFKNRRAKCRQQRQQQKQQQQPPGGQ
Test [8] deals with CRX (Homo sapiens, UniProt O43186 26-111, E42D).
CRX (Homo sapiens, UniProt O43186 26-111, E42D), sequence (O43186 26-111 E42D): as the sequence (O43186 26-111) above, with E17D counted along it

Residue numbers refer to the chain shown, from its start.

As to AATTAATC, the binding signal in the test with PITX2 is 12.4 upbm affinity estimate (log intensity, higher = more binding, comparable within an allelic series).

On to CCAGGTCC, for which the binding signal in the test with SIX6 [1] is 8.71 upbm affinity estimate (log intensity, higher = more binding, comparable within an allelic series); with SIX6 [2], 9.08 upbm affinity estimate (log intensity, higher = more binding, comparable within an allelic series).

For CCCCGGCG, the binding signal with NKX2-4 [3] is 9.5 upbm affinity estimate (log intensity, higher = more binding, comparable within an allelic series); with NKX2-4 [4], 9.48 upbm affinity estimate (log intensity, higher = more binding, comparable within an allelic series); with NKX2-4 [5], 9.57 upbm affinity estimate (log intensity, higher = more binding, comparable within an allelic series); with NKX2-4 [6], 9.55 upbm affinity estimate (log intensity, higher = more binding, comparable within an allelic series).

For the sequence AATTAGTG, the binding signal with NKX2-6 is 11.9 upbm affinity estimate (log intensity, higher = more binding, comparable within an allelic series).

Take GAGGGGGC: the binding signal with CRX [7] was 8.07 upbm affinity estimate (log intensity, higher = more binding, comparable within an allelic series); with CRX [8] it was 8.05 upbm affinity estimate (log intensity, higher = more binding, comparable within an allelic series).

Take GGAGCGCA: the binding signal with SIX6 [1] was 8.9 upbm affinity estimate (log intensity, higher = more binding, comparable within an allelic series); in the test with SIX6 [2], 8.91 upbm affinity estimate (log intensity, higher = more binding, comparable within an allelic series).

Take ATTAATGC: the binding signal in the test with CRX [7] is 11.9 upbm affinity estimate (log intensity, higher = more binding, comparable within an allelic series); in the test with CRX [8] it was 11.7 upbm affinity estimate (log intensity, higher = more binding, comparable within an allelic series).

Consider GAGCTGGC, for which the binding signal was 9.65 upbm affinity estimate (log intensity, higher = more binding, comparable within an allelic series) with NKX2-4 [3]; 9.66 upbm affinity estimate (log intensity, higher = more binding, comparable within an allelic series) with NKX2-4 [4]; 9.73 upbm affinity estimate (log intensity, higher = more binding, comparable within an allelic series) in the test with NKX2-4 [5]; 9.66 upbm affinity estimate (log intensity, higher = more binding, comparable within an allelic series) in the test with NKX2-4 [6].
